Measurements published in PubChem BioAssay (NCATS).
Results filed as inconclusive are left out. Entries that show only a call come without a potency. Calls of active or inactive are those of the source. Calls follow the shape of the dose curve; as a rule, active = well fitted inhibition curve with a large enough effect; inconclusive = small, poorly fitted or top-dose-only effect; inactive = flat fitted curve, though single readings scatter.

tested on: CP217; experiment: qHTS profiling for inhibitors of Plasmodium falciparum proliferation (AID 504749); also: nearly all actives have a fitted effect of over 60% in size; details: P. falciparum in erythrocytes, SYBR Green DNA, 72 h; series mostly up to 28.7 µM
Outline: (§1)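 Fluorescence of SYBR Green-bound parasite DNA, read at 485/535 nm, served as the growth measure. Infected erythrocytes were cultured with compound 72 h; artemisinin (0.29 uM) and DMSO wells defined the normalization range.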
Potency is read from the fitted curve at half-maximal effect.

| Structure (SMILES) | Potency |
| --- | --- |
| CN(C)CCCSc1ccccc1NC(=O)/C=C/c1ccccc1 | inactive |
| O.O.O.O.O.O.O.O=S(=O)([O-])[O-].[Co+2] | 11.2 µM (active) |
| CN1C(C(=O)Nc2ccccn2)C(=O)c2sc(Cl)cc2S1(=O)=O (stereo not given) | inactive |
| c1ccc2c(c1)OCC(CN1CCCCC1)O2 (stereo not given) | inactive |
| COc1ccc(C(=O)c2ccc(C)cc2)c(O)c1 | inactive |
| N=C(N)c1ccc(/C=C/c2ccc(C(=N)N)cc2O)cc1 | 11.2 µM (active) |
| CCCOc1cc(N)ccc1C(=O)OCCN(CC)CC | inactive |
| Cc1ncc[nH]1 | inactive |
| C[C@]12CCC(=O)C[C@@H]1CC[C@@H]1[C@@H]2CC[C@]2(C)C=CC[C@@H]12 | inactive |
| CC(=O)Nc1ccc(NC(=S)NC(=O)c2ccc(C(C)(C)C)cc2)cc1 | inactive |
| COc1cc(C)c(/C=C/C(C)=C/C=C/C(C)=C/C(=O)O)c(C)c1C | inactive |
| CCOC(=O)C1=C(COCCN)NC(C)=C(C(=O)OC)C1c1ccccc1Cl (stereo not given) | inactive |
| COc1ccc2c(=O)c(C)c(-c3ccccc3)oc2c1CN(C)C | inactive |
| Cc1c(C)c2c(c(C)c1OC(=O)CCC(=O)O)CC[C@@](C)(CCC[C@H](C)CCC[C@H](C)CCCC(C)C)O2 | inactive |
| CCCCO | inactive |
| C[C@H](CCCC(C)(C)O)[C@H]1CC[C@H]2[C@@H]3CC=C4C[C@@H](O)CC[C@]4(C)[C@H]3CC[C@]12C | inactive |
| O=C(CCCN1CCN2CCCC2C1)c1ccc(F)cc1 (stereo not given) | inactive |

| Structure (SMILES) | Potency |
| --- | --- |
| COC(=O)[C@@H](N)CS | inactive |
| O=C(O)CCC(=O)c1ccc(-c2ccccc2)cc1 | inactive |
| CC(C)=CCC/C(C)=C/C=C/C(C)=C/C=C/C(C)=C/C=C/C=C(C)/C=C/C=C(C)/C=C/C=C(\C)CCC=C(C)C | inactive |
| C[C@H](N)C(=O)N[C@@H](C)P(=O)(O)O | inactive |
| Cc1ncc(C[n+]2csc(CCO)c2C)c(N)n1 | inactive |
| O=C(OCc1ccccc1)c1cccnc1 | inactive |
| CC(C)NCC(O)COc1ccccc1-n1cccc1 (stereo not given) | inactive |
| Nc1ccc(N=Nc2ccccc2)c(N)n1 | inactive |
| CCCc1nc(C(C)(C)O)c(C(=O)OCc2oc(=O)oc2C)n1Cc1ccc(-c2ccccc2-c2nn[nH]n2)cc1 | inactive |
| CC(=O)Oc1cccc2c1C(=O)c1c(OC(C)=O)cc(C(=O)O)cc1C2=O | inactive |
| O=P(O)(O)OC[C@H](O)CO | inactive |
| C/C=C/C=C/C(=O)O | inactive |
| Cc1cc(C(=O)NCCc2ccc(S(=O)(=O)NC(=O)NN3CCCCCC3)cc2)no1 | inactive |
| CCC(=O)c1ccc2c(c1)N(CCCN1CCN(CCO)CC1)c1ccccc1S2 | 8.91 µM (active) |
| O=C(OC1C[C@@H]2CC3C[C@H](C1)N2CC3=O)c1c[nH]c2ccccc12 (stereo not given in full) | inactive |
| O=C(O)CC/C=C\CC[C@@H]1[C@@H](N2CCCCC2)[C@@H](O)C[C@@H]1OCc1ccc(-c2ccccc2)cc1 | inactive |
| CCN(CC)CCOc1ccc2nc(N(C)C)sc2c1 | inactive |

tested on: CP237; experiment: as above; details: P. falciparum in erythrocytes, SYBR Green DNA, 72 h; series mostly up to 28.7 µM
Outline: as §1

| Structure (SMILES) | Potency |
| --- | --- |
| COc1ccc(C(=O)c2ccc(C)cc2)c(O)c1 | inactive |
| N=C(N)c1ccc(/C=C/c2ccc(C(=N)N)cc2O)cc1 | 5.01 µM (active) |
| CCCOc1cc(N)ccc1C(=O)OCCN(CC)CC | inactive |
| Cc1ncc[nH]1 | inactive |
| COc1cc(C)c(/C=C/C(C)=C/C=C/C(C)=C/C(=O)O)c(C)c1C | inactive |
| O=P(O)(O)OP(=O)(O)O | inactive |
| CCCCO | inactive |
| O=C(CCCN1CCN2CCCC2C1)c1ccc(F)cc1 (stereo not given) | 10 µM (active) |
| COC(=O)[C@@H](N)CS | inactive |
| O=C(O)CCC(=O)c1ccc(-c2ccccc2)cc1 | inactive |
| C[C@H](N)C(=O)N[C@@H](C)P(=O)(O)O | inactive |
| Cc1ncc(C[n+]2csc(CCO)c2C)c(N)n1 | inactive |
| O=C(OCc1ccccc1)c1cccnc1 | inactive |
| Nc1ccc(N=Nc2ccccc2)c(N)n1 | inactive |
| Cn1c(O)c(N=NC(N)=S)c2ccccc21 | 11.2 µM (active) |
| CCCc1nc(C(C)(C)O)c(C(=O)OCc2oc(=O)oc2C)n1Cc1ccc(-c2ccccc2-c2nn[nH]n2)cc1 | inactive |
| CC(=O)Oc1cccc2c1C(=O)c1c(OC(C)=O)cc(C(=O)O)cc1C2=O | inactive |
| O=P(O)(O)OC[C@H](O)CO | inactive |
| C/C=C/C=C/C(=O)O | inactive |
| Cn1c(=O)c2c(ncn2CCOC(=O)C(C)(C)Oc2ccc(Cl)cc2)n(C)c1=O | inactive |
| Cc1cc(C(=O)NCCc2ccc(S(=O)(=O)NC(=O)NN3CCCCCC3)cc2)no1 | inactive |
| CCC(=O)c1ccc2c(c1)N(CCCN1CCN(CCO)CC1)c1ccccc1S2 | 7.94 µM (active) |
| O=C(OC1C[C@@H]2CC3C[C@H](C1)N2CC3=O)c1c[nH]c2ccccc12 (stereo not given in full) | inactive |
| CCN(CC)CCOc1ccc2nc(N(C)C)sc2c1 | inactive |

tested on: CP238; experiment: as above; details: P. falciparum in erythrocytes, SYBR Green DNA, 72 h; series mostly up to 28.7 µM
Outline: as §1

| Structure (SMILES) | Potency |
| --- | --- |
| CN(C)CCCSc1ccccc1NC(=O)/C=C/c1ccccc1 | inactive |
| O.O.O.O.O.O.O.O=S(=O)([O-])[O-].[Co+2] | 7.94 µM (active) |
| CN1C(C(=O)Nc2ccccn2)C(=O)c2sc(Cl)cc2S1(=O)=O (stereo not given) | inactive |
| c1ccc2c(c1)OCC(CN1CCCCC1)O2 (stereo not given) | inactive |
| COc1ccc(C(=O)c2ccc(C)cc2)c(O)c1 | inactive |
| N=C(N)c1ccc(/C=C/c2ccc(C(=N)N)cc2O)cc1 | 10 µM (active) |
| CCCOc1cc(N)ccc1C(=O)OCCN(CC)CC | inactive |
| Cc1ncc[nH]1 | inactive |
| C[C@]12CCC(=O)C[C@@H]1CC[C@@H]1[C@@H]2CC[C@]2(C)C=CC[C@@H]12 | inactive |
| CC(=O)Nc1ccc(NC(=S)NC(=O)c2ccc(C(C)(C)C)cc2)cc1 | inactive |
| COc1cc(C)c(/C=C/C(C)=C/C=C/C(C)=C/C(=O)O)c(C)c1C | inactive |
| CCOC(=O)C1=C(COCCN)NC(C)=C(C(=O)OC)C1c1ccccc1Cl (stereo not given) | inactive |
| COc1ccc2c(=O)c(C)c(-c3ccccc3)oc2c1CN(C)C | inactive |
| Cc1c(C)c2c(c(C)c1OC(=O)CCC(=O)O)CC[C@@](C)(CCC[C@H](C)CCC[C@H](C)CCCC(C)C)O2 | inactive |
| CCCCO | inactive |
| C[C@H](CCCC(C)(C)O)[C@H]1CC[C@H]2[C@@H]3CC=C4C[C@@H](O)CC[C@]4(C)[C@H]3CC[C@]12C | inactive |

| Structure (SMILES) | Potency |
| --- | --- |
| COC(=O)[C@@H](N)CS | inactive |
| O=C(O)CCC(=O)c1ccc(-c2ccccc2)cc1 | inactive |
| CC(C)=CCC/C(C)=C/C=C/C(C)=C/C=C/C(C)=C/C=C/C=C(C)/C=C/C=C(C)/C=C/C=C(\C)CCC=C(C)C | inactive |
| C[C@H](N)C(=O)N[C@@H](C)P(=O)(O)O | inactive |
| Cc1ncc(C[n+]2csc(CCO)c2C)c(N)n1 | inactive |
| O=C(OCc1ccccc1)c1cccnc1 | inactive |
| CC(C)NCC(O)COc1ccccc1-n1cccc1 (stereo not given) | inactive |
| Nc1ccc(N=Nc2ccccc2)c(N)n1 | inactive |
| CCCc1nc(C(C)(C)O)c(C(=O)OCc2oc(=O)oc2C)n1Cc1ccc(-c2ccccc2-c2nn[nH]n2)cc1 | inactive |
| CC(=O)Oc1cccc2c1C(=O)c1c(OC(C)=O)cc(C(=O)O)cc1C2=O | inactive |
| O=P(O)(O)OC[C@H](O)CO | inactive |
| C/C=C/C=C/C(=O)O | inactive |
| Cc1cc(C(=O)NCCc2ccc(S(=O)(=O)NC(=O)NN3CCCCCC3)cc2)no1 | inactive |
| O=C(OC1C[C@@H]2CC3C[C@H](C1)N2CC3=O)c1c[nH]c2ccccc12 (stereo not given in full) | inactive |
| O=C(O)CC/C=C\CC[C@@H]1[C@@H](N2CCCCC2)[C@@H](O)C[C@@H]1OCc1ccc(-c2ccccc2)cc1 | inactive |
| CCN(CC)CCOc1ccc2nc(N(C)C)sc2c1 | inactive |
